The list is not random: actives were taken first. Their share in the collection is about 4.1%.
hgDAF-12 ag = agonists of H. glycines DAF-12 nuclear receptor. HEK293 GAL4-hgDAF12 UAS-luciferase reporter, agonist luminescence; normalized to butyrate control. 370,000 tested, 1.8% active. activation, % at 6.8 µM;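 active means activation above a cutoff set at the mean of all screened compounds plus 3 SD, cut at about 10% in these data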;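 further: 0% = DMSO wells and 100% = sodium butyrate wells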
DAX1 inh-1 = DAX1 (NR0B1) inhibition, primary screen; HEK293T StAR-luciferase reporter, SF-1/DAX-1 repression relief; inhibition, % at 6.8 µM; 370,000 tested, 1.1% active;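 active means inhibition above the mean over all tested compounds plus 3 SD, cut at about 3.6% in these data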;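 further: 0% = DAX-1 cells with DMSO and 100% = cells lacking DAX-1 with DMSO; higher inhibition means more luminescence from relief of DAX-1 repression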
hcDAF-12 act = activates DAF-12 receptor from parasite H. contortus; HEK293 hcDAF-12 lit1-tk-luc reporter, luminescence; 0% DMSO, 100% Δ7-dafachronic acid; activation, % at 6.8 µM; 370,000 tested, 1.4% active;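 active means activation above the mean of all tested compounds plus 3 SD, cut at about 5.5% in these data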;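 further: 100% = response to 3 µM Δ7-dafachronic acid high control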
DAX1 inh-2 = inhibitors of human orphan nuclear receptor DAX1 (NR0B1) | P51843 | HEK293 Gal4-DAX1 luciferase reporter, luminescence | inhibition, % at 6.75 µM | 340,000 tested, 0.99% active;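 active means inhibition above the mean over all tested compounds plus 3 SD, cut at about 4.2% in these data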;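 further: 0% = DAX1-transfected cells with DMSO and 100% = empty-vector control cells with DMSO; inhibition shows as a rise in luminescence from relieved DAX1 repression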
Target sequence (P51843 207-470 limits assumed): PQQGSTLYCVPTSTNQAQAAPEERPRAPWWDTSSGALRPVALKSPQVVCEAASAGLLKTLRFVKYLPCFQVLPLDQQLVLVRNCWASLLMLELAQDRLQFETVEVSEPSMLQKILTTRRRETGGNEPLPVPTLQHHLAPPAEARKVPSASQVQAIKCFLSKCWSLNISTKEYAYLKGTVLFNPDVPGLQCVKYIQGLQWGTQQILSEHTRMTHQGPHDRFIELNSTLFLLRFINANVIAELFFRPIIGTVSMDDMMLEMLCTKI
ssDAF12 agonist = S. stercoralis DAF-12 activation, primary screen; activation, % at 6.8 µM; 370,000 tested, 1% active; HEK293 ssDAF-12/GRIP1 lit1-tk-luc reporter, luminescence; % of 3 µM dafachronic acid response;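 active means activation above the mean over all tested compounds plus 3 SD, cut at about 0.9% in these data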;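 further: 0% = DMSO-only wells and 100% = 3 µM delta7-dafachronic acid wells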
* hit, by the source's call; / = no result given.

SMILES	hgDAF-12 ag	DAX1 inh-1	hcDAF-12 act	DAX1 inh-2	ssDAF12 agonist
O=C(CSc1nc2ccccc2c(=O)n1NC(=O)c1ccccc1)c1ccccc1	11.6*	2.6	4.5	2.6	1.2*
O=C(/C=C/c1ccc([N+](=O)[O-])cc1)OCc1cnc(-c2ccccc2)o1	2.3	-0.2	0.2	6.1*	-1.0
Cc1nc(-c2ccc3c(c2)OCCO3)cs1	5.1	2.1	1.9	1.1	-0.9
O=C(NCCc1c[nH]c2ccccc12)c1ccc(Sc2ccccc2Cl)c([N+](=O)[O-])c1	2.3	0.0	3.0	/	-0.6
O=C(Nc1ccc2c(c1)OCO2)c1ccncc1	2.4	0.2	-0.1	1.3	-0.5
CC(NC(=O)CN1C(=O)NC2(CCCCCC2)C1=O)c1ccccc1Cl (stereo unspecified)	-0.7	0.8	-0.9	0.5	1.1*
CC(=O)c1cccc(NC(=S)NCCC2=CCCCC2)c1	1.6	-1.4	-1.8	-1.2	-1.5
O=C(C(=O)N1CCN(C(=O)C2CCCC2)CC1)c1cccc(C(F)(F)F)c1	1.4	0.0	-0.1	/	-0.6
Cc1ccc(/C=C/c2nnc(-c3cccc(C)c3)o2)cc1	7.4	1.8	2.1	1.6	-1.1
COCCN1C(=O)C2=C(C1=O)C1N(C)c3ccccc3[C@@]13C[C@@H](CO)N(C(C)=O)C3=N2 (stereo partly specified)	-2.9	-0.1	1.7	/	-1.2
CC(C)(C)C(=O)Nc1ccc(-c2cn3ccsc3n2)cc1	10.1	3.6	5.9*	-3.0	0.7
COc1ccccc1CC(=O)Nc1cc(C)ccn1	6.3	0.9	5.0	0.2	1.3*
CN1C(=O)[C@@]2(O[C@H]3C=CC=CN3C3=C2C(=O)CCC3)c2cccc(Br)c21	-1.7	-0.8	-2.0	/	0.9*
COC(=O)[C@]12C[C@H](CC(=O)NCC34CC5CC(CC(C5)C3)C4)C(=O)N(Cc3ccccc3)C1=C[C@H](C(C)C)O[C@@H]2C1CC1	-0.5	-1.1	-2.9	/	-1.3
C/C(Cn1cnc([N+](=O)[O-])n1)=N\NC(=O)c1ccc(F)cc1	4.5	0.8	-1.5	-1.6	-0.7
CSc1ccc(/C=C(/NC(=O)c2ccc(C)cc2)C(=O)Nc2cccc(F)c2)cc1	5.1	-0.2	6.3*	2.0	-1.4
S=C(N/N=C/c1ccccc1Cl)Nc1ccccc1	11.3*	1.1	3.1	4.4*	0.7
Cc1nc2ccc(Br)cc2c2c1CC(CO)O2 (stereo unspecified)	-0.9	-0.4	-0.8	5.4*	-1.8
CCOC(=O)c1cc(C(=O)Nc2ccccc2F)nn1C	13.2*	3.2	5.0	1.4	-0.3
CC1CCCCN1C(=O)CN1CCC(c2nc3ccc(Cl)cc3[nH]2)CC1 (stereo unspecified)	-1.2	0.9	0.4	4.5*	-1.5
O=C(O)c1ccnc(C(=O)O)c1	2.4	-0.2	-1.7	4.5*	-1.6
CC(C)CN1C(=O)C[C@@]2(C(=O)N(C)c3ccc(NS(=O)(=O)c4ccc(F)cc4)cc32)C1c1ccccc1 (stereo partly specified)	-0.3	0.7	-1.3	/	-1.1
COc1cc2c(cc1NC(=O)CSc1ccccn1)oc1ccccc12	3.9	1.9	6.5*	0.8	0.0
CC(C)CN1C(=O)C[C@]2(C(=O)N(C)c3ccc(NC(=O)C(C)(C)C)cc32)C1c1ccccc1 (stereo partly specified)	-0.8	-0.5	-1.6	/	-0.8
CCO[C@@H]1OC(C(N)=O)=C[C@H](C2CCCCC2)[C@H]1CCCO	-0.5	0.2	-0.5	4.3*	-1.1
SMILES	hgDAF-12 ag	DAX1 inh-1	hcDAF-12 act	DAX1 inh-2	ssDAF12 agonist
CC(C)(C)C1CCC(=NNC(=S)Nc2cccnc2)CC1 (stereo unspecified)	0.4	0.6	-1.2	1.0	3.8*
CCN1Cc2nnn(CC3CCCCC3)c2-c2ccccc2S1(=O)=O	-1.6	-1.6	-1.5	/	-1.9
O=C(CSc1nccc(-c2cccs2)n1)Nc1cccc(Cl)c1Cl	1.4	0.1	1.9	1.0	1.1*
Cc1ccc(-n2nnnc2SCC(=O)NCC2(N3CCCCC3)CCCCC2)c(C)c1	-0.9	3.6*	-1.3	0.5	-1.0
C[C@H]1[C@@H](N(C)C)CC[C@@]23CCCN2C(=O)CCC[C@@H]13	-3.2	/	5.0	/	-1.5
Cc1ccccc1C(=O)NC1CCCCN(C(C)C)C1=O (stereo unspecified)	1.7	0.2	-3.0	/	0.2
Cc1ccc(C(=O)Nc2c3c(nn2-c2ccccc2)CS(=O)(=O)C3)cc1C	0.1	0.3	5.8*	0.8	-0.6

From PubChem BioAssay
